The campaign covered roughly 68,000 compounds. About 2,700 (4%) showed an effect of 50% or more. This is one part of a sample in which strong results are shown more often than they occur.
tested on: Plasmodium berghei; assay: Screen against P. berghei liver stage (PbLuc), transformed with Luciferase, at 2uM; type: functional, HepG2; conditions: tested at 2 uM

Going from `Cc1nc([C@H]2C[C@@H]3CCN(Cc4cnn(C)c4)C[C@H]3O2)sc1C` to `CCn1cc(CN2CCCC(c3[nH]ncc3-c3ccc(C)cc3)C2)cn1` (stereo not given), the INHIBITION falls from -19.14% to -20.72%.

Compared with `Cc1ccc(C(=O)N2CC3(CCCCC3)c3cc(C(=O)O)ccc32)cn1`, `Cc1ccc(-c2ncc(C(=O)N3CCN4CCCCC4C3)c(O)n2)cc1` (stereo not given) is higher in INHIBITION: -46.89% for the first, 60.9% for the second.

Going from `Cc1nc(CN2CCCN(CC(=O)N(C)CCC#N)CC2)no1` to `Cc1nc(CCN(C)C(=O)CN2CCCCCC2)no1`, the INHIBITION rises from -14.14% to 51.9%.

Going from `CC1CCN(CC(=O)N(C)CCc2noc(C3CC3)n2)C1=O` (stereo not given) to `Cc1cccc(CN2C(=O)C[C@H]3[C@@H]2CCN3CC2CC2)n1`, the INHIBITION falls from 27.73% to 3.86%.

First: COc1cc(N2C[C@@H]3COC[C@@H](Cc4nnc(C)o4)[C@@H]3C2)ncn1
Second: CCC(=O)N1CCCC(c2cc(Nc3ncccn3)nc(C)n2)C1 (stereo not given)
The INHIBITION of the first is higher: 21.27% for the first, 11.08% for the second.

Going from `COc1ccccc1N1CCN(Cc2nc(C)c(C)o2)CC1` to `COC1COC2(CCN(Cc3cccc(Cl)c3)CC2)C1` (stereo not given), the INHIBITION rises from -63.57% to 23.81%.

First: Cc1cc(CN2CCOC(CN(C)C)C2)no1 (stereo not given)
Second: CC(C)Cc1nc(CN2CCOC(Cn3cccn3)C2)no1 (stereo not given)
The INHIBITION of the first is higher: 16.64% for the first, -20.61% for the second.

Going from `O=C(NCCc1ccccc1)c1cn(CCNCc2cccnc2)nn1` to `O=C(NCc1cccnc1)c1cn(CCc2ccccc2)nn1`, the INHIBITION falls from 53.12% to 17.19%.

Compared with `O=C(NCCCOc1cccnc1)c1cn(CCc2ccccc2)nn1`, `CCOc1nc2cnccc2n(CC(=O)NCCc2ccccc2)c1=O` is lower in INHIBITION: 41.14% for the first, 28.85% for the second.

Going from `Cc1nc(CC(C)C)sc1C(=O)N1CCC1` to `Cc1nc(C(C)C)ncc1C(=O)N1CCCC(N2CCCC2)C1` (stereo not given), the INHIBITION rises from 11.18% to 11.44%.

First: O[C@@H]1C[C@@H](c2nc(-c3cccnc3)no2)N(C2CCOCC2)C1
Second: c1cc(-c2c[nH]c([C@@H]3COCCN3C3CCOCC3)n2)ccn1
The INHIBITION of the first is lower: -14.24% for the first, 30.63% for the second.

Going from `Cn1cccc1C(=O)NC[C@H]1C[C@@H]2CN(C(=O)c3ccco3)C[C@@H]2O1` to `Cn1cccc1C(=O)NC[C@H]1C[C@@H]2CN(C(=O)c3ccno3)C[C@H]2O1`, the INHIBITION rises from 6.8% to 50.32%.

First: O=C(NC[C@H]1C[C@@H]2CN(C(=O)c3ccco3)C[C@@H]2O1)c1ccsc1
Second: CN(C)C[C@H]1C[C@@H]2CN(C(=O)c3ccco3)C[C@@H]2O1
The INHIBITION of the first is higher: 34.93% for the first, 10.49% for the second.

Compared with `CN(C)C[C@H]1C[C@@H]2CN(C(=O)c3ccno3)C[C@@H]2O1`, `O=C(NC[C@H]1C[C@@H]2CN(C(=O)c3ccno3)C[C@@H]2O1)C1CCC1` is higher in INHIBITION: -30.38% for the first, 55.52% for the second.

Compared with `COc1ccc(CN(C)Cn2cc(C)n(-c3cc(C)on3)c2=O)cc1`, `COc1ccc(C(CC(=O)O)NC(=O)c2cc(C)on2)cc1` (stereo not given) is higher in INHIBITION: 14.29% for the first, 73.09% for the second.

Compared with `CCC1c2ccsc2CCN1C(=O)NCc1ccc(C)nc1` (stereo not given), `CCN(Cc1cccc(C(=O)Nc2c(C)cnn2C)c1)[C@H]1COC[C@@H]1O` is higher in INHIBITION: 11.09% for the first, 20.36% for the second.

Compared with `CO[C@@H]1CC[C@H]2[C@H]1OCCN2CCOCc1ccccc1`, `CC(C)c1nnc(N2C[C@H]3CC[C@@H](C2)N(Cc2ccccc2)C3)s1` is lower in INHIBITION: 3.11% for the first, -23.49% for the second.

First: Cc1nc(N[C@H]2COC[C@@H]2N2CCCCC2)c2c(C)nn(C)c2n1
Second: Cc1nn(C)c(N(C)C)c1CNCc1cccnc1N1CCOCC1
The INHIBITION of the first is lower: -11.88% for the first, 28.81% for the second.

Compared with `c1cc(-c2cnc(C3CCNCC3)cn2)n[nH]1`, `c1cc(-c2cncc(C3CCNCC3)n2)n[nH]1` is lower in INHIBITION: 66.18% for the first, 29.25% for the second.

Going from `Fc1ccc(-c2cnc(C3CCNCC3)cn2)cc1` to `O=c1[nH]c(-c2ccc(F)cc2)nc2c1CCNC2`, the INHIBITION rises from 14.8% to 53.66%.

Compared with `NC(=O)C1CN(C(=O)Nc2ccc(SC(F)(F)F)cc2)CCO1` (stereo not given), `O=C(NC1CC1)c1cc(NC(=O)N2CCOCC2)ccc1Cl` is higher in INHIBITION: -31.17% for the first, 64.9% for the second.

First: O=C(NCC1CC1)C1CCC2(CN(C(=O)c3ccno3)C2)O1 (stereo not given)
Second: O=C(NC1CCC1)C1CCC2(CN(C(=O)c3ccno3)C2)O1 (stereo not given)
The INHIBITION of the first is lower: -33.57% for the first, 57.85% for the second.

Going from `O=C(NC1CCC1)C1CCC2(CN(C(=O)c3ccco3)C2)O1` (stereo not given) to `O=C(NC1CC1)c1cc(NC(=O)N2CCCC2)ccc1Cl`, the INHIBITION rises from -160.99% to 31.51%.

Going from `Cc1cc(C)c(CNC(=O)CC2CCCO2)c(=O)[nH]1` (stereo not given) to `CN(CCOCC1CC1)C(=O)Nc1ccc(C#N)c(Cl)c1`, the INHIBITION falls from -36.34% to -47.52%.

Going from `O=C1CCCN1CCCC(=O)N1CCCC(Cc2cccnc2)C1` (stereo not given) to `Cc1nc(-c2cccnc2)ncc1C(=O)N1CCCCC(N)C1` (stereo not given), the INHIBITION rises from -11.81% to 6.22%.

First: COc1ccc(C(=O)N2C[C@@H](C(=O)O)[C@H](c3ccccc3C)C2)c(O)c1
Second: O=C(O)[C@@H]1CN(C(=O)c2ccc(O)cc2)C[C@H]1c1cccc(F)c1
The INHIBITION of the first is lower: -43.72% for the first, 38.65% for the second.

Compared with `CN1CCOC[C@H]1c1nc(-c2ccncc2)c[nH]1`, `CC(C)N1CCOC[C@H]1c1nc(-c2ccncc2)c[nH]1` is higher in INHIBITION: 28.45% for the first, 54.56% for the second.

First: CN(C)CC(=O)N1C[C@H]2CCC[C@@]2(COc2ccccn2)C1
Second: CN(C)CC(=O)N1CCC2(CC(=O)N(c3cccc(C#N)c3)C2)C1 (stereo not given)
The INHIBITION of the first is higher: 19.44% for the first, -3.08% for the second.

Compared with `O=C(CCC(=O)N1CCCC1c1ccsc1)N1CCOCC1` (stereo not given), `CNC(=O)CN1CCOCC2(C1)CN(C(=O)CC(C)C)CCO2` (stereo not given) is higher in INHIBITION: -26.92% for the first, -1.18% for the second.

Going from `Cc1ccc(-c2ncc(C(=O)N3CCC[C@H](N)C3)c(O)n2)cc1` to `Cc1ccc(-c2ncc(C(=O)N3CCCC(CCN)C3)c(O)n2)cc1` (stereo not given), the INHIBITION falls from 63.1% to 41.07%.

First: Cc1ccc(-c2ncc(C(=O)N3CCCN4CCC[C@H]4C3)c(O)n2)cc1
Second: CC1CCN(C(=O)[C@@H]2CC[C@@H]3[C@@H](CCN3c3ncc(F)cn3)O2)CC1
The INHIBITION of the first is higher: 32.26% for the first, 3.63% for the second.

First: c1cnc(N2C[C@H]3CCN(CC4CC4)C[C@H]3C2)cn1
Second: O=C1CO[C@@H]2CNC[C@H]2N1CC1CC1
The INHIBITION of the first is lower: 11.56% for the first, 27.61% for the second.

First: CC(Cn1cccn1)n1cnc2cccc(Cl)c2c1=O (stereo not given)
Second: CCN(Cc1noc(CC(C)C)n1)Cc1ccccc1Cl
The INHIBITION of the first is higher: 33.52% for the first, -33.2% for the second.

Going from `O=c1[nH]c(-c2ccccc2F)nc2c1CCNC2` to `O=c1[nH]c(-c2ccc(F)c(F)c2)nc2c1CCNC2`, the INHIBITION falls from 1.4% to -18.12%.

First: O=c1[nH]c(COc2ccc(Cl)cc2)nc2c1CCNC2
Second: O=c1[nH]c(-c2ccc(Cl)cc2)nc2c1CCNC2
The INHIBITION of the first is lower: 12% for the first, 57.21% for the second.

First: NC(=O)c1ccc(-c2nc3c(c(=O)[nH]2)CCNC3)cc1
Second: O=C1C[C@@H]2CC[C@H](CN1)N2C(=O)CCCc1ccc(Cl)cc1
The INHIBITION of the first is higher: 41.78% for the first, -29.06% for the second.

First: c1ccc(-c2cccc(N3CCC(NCCc4cscn4)CC3)c2)cc1
Second: O=C1C(NS(=O)(=O)c2cccc(F)c2)CCN1Cc1ccccc1 (stereo not given)
The INHIBITION of the first is lower: -8.16% for the first, 54.29% for the second.

First: CC(C)CN1C(=O)CO[C@@H]2CN(C(=O)N(C)C)C[C@H]21
Second: CC(C)CN1C(=O)CO[C@@H]2CNC[C@H]21
The INHIBITION of the first is lower: -20.67% for the first, 70.31% for the second.

First: CCSCc1cccc(NC(=O)N(C)Cc2ncnn2C)c1
Second: CC(C)OCc1cccc(NC(=O)N(C)Cc2ncnn2C)c1
The INHIBITION of the first is higher: 72.05% for the first, 31.51% for the second.

First: CCOc1cc(NC(=O)N(C)Cc2ncnn2C)ccc1C
Second: CCOc1nc2cccnc2n(CC(=O)NCCOC)c1=O
The INHIBITION of the first is lower: 31.51% for the first, 74.49% for the second.

Compared with `COCCNC(=O)Cn1c(-c2ccco2)cc2cccnc21`, `CNC(=O)c1cccc(CCNc2ncc(Br)cn2)c1` is lower in INHIBITION: 37.87% for the first, 12.41% for the second.

Compared with `Fc1cccc2[nH]c(CN3CCc4cncnc4C3)nc12`, `CN(C)Cc1nn(C)c2c1CCN(C(=O)c1cccnc1)C2` is higher in INHIBITION: 7.24% for the first, 47.97% for the second.

First: O=S1(=O)CCCN1Cc1coc(-c2ccc(C(F)(F)F)cc2)n1
Second: O=C1C(NS(=O)(=O)c2ccc(F)cc2)CCN1Cc1ccccc1 (stereo not given)
The INHIBITION of the first is lower: 1.8% for the first, 38.76% for the second.

Going from `CSc1ccc(C(C)NC(=O)c2cc(C)on2)cc1` (stereo not given) to `CSc1ccc(C(CC(=O)O)NC(=O)c2cc(C)on2)cc1` (stereo not given), the INHIBITION rises from -121.09% to -70.44%.

Compared with `O=C1C(NS(=O)(=O)c2cc(F)cc(F)c2)CCN1Cc1ccccc1` (stereo not given), `Cn1nnc2cc(C(=O)NS(=O)(=O)c3ccc(F)cc3)ccc21` is higher in INHIBITION: 23.92% for the first, 28.72% for the second.

Compared with `CC(C)CN1CC[C@@H]2[C@H](CC1)N(C(=O)c1ccccc1)CCS2(=O)=O`, `CC(=O)N1CCS(=O)(=O)[C@@H]2CCN(CC(C)C)CC[C@@H]21` is higher in INHIBITION: -1.31% for the first, 60% for the second.

Compared with `CC(=O)N1CCS(=O)(=O)[C@@H]2CCN(S(=O)(=O)CC(C)C)CC[C@@H]21`, `O=C(NC1CC1)c1cc(NC(=O)N2CCSCC2)ccc1Cl` is higher in INHIBITION: -12.76% for the first, 31.51% for the second.

Going from `Cc1nsc(C(=O)NCCc2ccc(S(N)(=O)=O)cc2)n1` to `Cc1cccc(S(=O)(=O)NC(=O)c2ccc3c(c2)nnn3C)c1`, the INHIBITION rises from -43.28% to 53.99%.

First: CCN(Cc1cc(F)c(OC)c(Cl)c1)Cc1nc(COC)no1
Second: CCN(Cc1cc(F)c(OC)c(Cl)c1)Cc1noc(CC(C)C)n1
The INHIBITION of the first is lower: -20.98% for the first, 71.91% for the second.

Going from `CCn1cc(N)c(-c2nnc3n2CCCC3)n1` to `Cn1nnc2cc(C(=O)NS(=O)(=O)c3cccc(C#N)c3)ccc21`, the INHIBITION falls from -37.89% to -40.9%.

Reference: ChEMBL document CHEMBL4513216, “Probing the Open Global Health Chemical Diversity Library for Multistage-Active Starting Points for Next-Generation Antimalarials” (ACS Infect Dis, 2020)
